Experiments:
POU1 (OCT1 POU domain) = POU1 (OCT1 POU domain) (human, UniProt P14859 260-458); assay: EMSA-SELEX-seq; no BOB1; 20 mM Tris-HCl pH 7.6, 140 mM NaCl, 10% glycerol, 0.5 mM EDTA, 0.05% Triton X-100, 0.1 mg/mL BSA, 0.1 mg/mL poly(dI-dC), 5 mM DTT, room temperature, 20 min; high values mean tight binding; settings: protein: recombinant; dsDNA, one strand shown
Method in brief: (§1)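 Binding preference is reported as the percentage of sequenced 8-mers that match a motif pattern. Tagged POU-domain proteins were made in E. coli BL21, purified under denaturing conditions and renatured. A 30 ng portion was combined with 300 ng of a PCR-amplified double-stranded random 35-nt library, with or without 28 ng coactivator protein, in 20 μL Tris–HCl pH 7.6 binding buffer for 20 min at RT. Complex bands were excised from native 6% PAGE, eluted and PCR-amplified over four rounds before Illumina sequencing.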

POU2 (OCT2 POU domain) = target: T1, POU2 (OCT2 POU domain) (human, UniProt P09086 175-386); assay: as above; settings: protein: recombinant; dsDNA, one strand shown
T1 sequence: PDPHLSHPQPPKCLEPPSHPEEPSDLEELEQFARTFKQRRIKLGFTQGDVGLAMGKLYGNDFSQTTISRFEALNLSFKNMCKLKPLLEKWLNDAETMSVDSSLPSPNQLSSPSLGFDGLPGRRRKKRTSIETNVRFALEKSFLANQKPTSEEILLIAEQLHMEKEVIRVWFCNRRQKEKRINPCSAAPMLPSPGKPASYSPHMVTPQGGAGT
Method in brief: as §1

[1] = target: POU1 (OCT1 POU domain);BOB1 (OBF1, OCA-B) (human;human, UniProt P14859;Q16633 260-458;1-256, |); assay: EMSA-SELEX-seq; with BOB1 (ternary complex band); 20 mM Tris-HCl pH 7.6, 140 mM NaCl, 10% glycerol, 0.5 mM EDTA, 0.05% Triton X-100, 0.1 mg/mL BSA, 0.1 mg/mL poly(dI-dC), 5 mM DTT, room temperature, 20 min; high values mean tight binding; settings: protein: recombinant;recombinant; copies: 1;1; dsDNA, one strand shown
Method in brief: as §1

[2] = target: T2, POU2 (OCT2 POU domain);BOB1 (OBF1, OCA-B) (human;human, UniProt P09086;Q16633 175-386;1-256, |); assay: as above; settings: protein: recombinant;recombinant; copies: 1;1; dsDNA, one strand shown
T2 sequence 1: T1 sequence
T2 sequence 2: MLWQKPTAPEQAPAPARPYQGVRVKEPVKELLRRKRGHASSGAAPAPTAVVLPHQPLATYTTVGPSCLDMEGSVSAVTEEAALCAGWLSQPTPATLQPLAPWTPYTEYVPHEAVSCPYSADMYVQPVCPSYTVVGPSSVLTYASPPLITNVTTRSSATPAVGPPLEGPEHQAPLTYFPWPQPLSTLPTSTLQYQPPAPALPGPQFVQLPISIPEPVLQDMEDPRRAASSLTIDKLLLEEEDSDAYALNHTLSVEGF
Method in brief: as §1

Chain of POU1 (OCT1 POU domain) (P14859 260-458): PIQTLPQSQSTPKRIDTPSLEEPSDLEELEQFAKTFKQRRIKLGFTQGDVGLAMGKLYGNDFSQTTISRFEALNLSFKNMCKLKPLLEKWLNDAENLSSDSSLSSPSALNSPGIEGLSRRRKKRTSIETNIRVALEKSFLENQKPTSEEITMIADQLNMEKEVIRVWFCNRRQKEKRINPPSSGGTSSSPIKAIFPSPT

## AACTCAAA
POU1 (OCT1 POU domain)
  binding signal: 0.0397 % of ANNNNAAN 8-mers
POU2 (OCT2 POU domain)
  binding signal: 0.0368 % of ANNNNAAN 8-mers
[1]
  binding signal: 0.0445 % of ANNNNAAN 8-mers
[2]
  binding signal: 0.0231 % of ANNNNAAN 8-mers

## ACTAAAAG
POU1 (OCT1 POU domain)
  binding signal: 0.0282 % of ANNNNAAN 8-mers
POU2 (OCT2 POU domain)
  binding signal: 0.0368 % of ANNNNAAN 8-mers
[1]
  binding signal: 0.0332 % of ANNNNAAN 8-mers
[2]
  binding signal: 0.0297 % of ANNNNAAN 8-mers

## AGAGTAAC
POU1 (OCT1 POU domain)
  binding signal: 0.0206 % of ANNNNAAN 8-mers
POU2 (OCT2 POU domain)
  binding signal: 0.0322 % of ANNNNAAN 8-mers
[1]
  binding signal: 0.0234 % of ANNNNAAN 8-mers
[2]
  binding signal: 0.0264 % of ANNNNAAN 8-mers

## ATTAGAAC
POU1 (OCT1 POU domain)
  binding signal: 0.0427 % of ANNNNAAN 8-mers
POU2 (OCT2 POU domain)
  binding signal: 0.0564 % of ANNNNAAN 8-mers
[1]
  binding signal: 0.0355 % of ANNNNAAN 8-mers
[2]
  binding signal: 0.0355 % of ANNNNAAN 8-mers

## AAGGCAAT
POU1 (OCT1 POU domain)
  binding signal: 0.0519 % of ANNNNAAN 8-mers
POU2 (OCT2 POU domain)
  binding signal: 0.0489 % of ANNNNAAN 8-mers
[1]
  binding signal: 0.057 % of ANNNNAAN 8-mers
[2]
  binding signal: 0.0495 % of ANNNNAAN 8-mers

## ATGTAAAA
POU1 (OCT1 POU domain)
  binding signal: 0.714 % of ANNNNAAN 8-mers
POU2 (OCT2 POU domain)
  binding signal: 0.496 % of ANNNNAAN 8-mers
[1]
  binding signal: 0.631 % of ANNNNAAN 8-mers
[2]
  binding signal: 0.618 % of ANNNNAAN 8-mers

## ACAGAAAG
POU1 (OCT1 POU domain)
  binding signal: 0.0297 % of ANNNNAAN 8-mers
POU2 (OCT2 POU domain)
  binding signal: 0.0236 % of ANNNNAAN 8-mers
[1]
  binding signal: 0.0281 % of ANNNNAAN 8-mers
[2]
  binding signal: 0.0239 % of ANNNNAAN 8-mers

## ATCGTAAC
POU1 (OCT1 POU domain)
  binding signal: 0.0236 % of ANNNNAAN 8-mers
POU2 (OCT2 POU domain)
  binding signal: 0.0288 % of ANNNNAAN 8-mers
[1]
  binding signal: 0.0238 % of ANNNNAAN 8-mers
[2]
  binding signal: 0.0322 % of ANNNNAAN 8-mers

## ATTCAAAA
POU1 (OCT1 POU domain)
  binding signal: 0.365 % of ANNNNAAN 8-mers
POU2 (OCT2 POU domain)
  binding signal: 0.277 % of ANNNNAAN 8-mers
[1]
  binding signal: 0.427 % of ANNNNAAN 8-mers
[2]
  binding signal: 0.278 % of ANNNNAAN 8-mers

## AAATAAAC
POU1 (OCT1 POU domain)
  binding signal: 0.116 % of ANNNNAAN 8-mers
POU2 (OCT2 POU domain)
  binding signal: 0.119 % of ANNNNAAN 8-mers
[1]
  binding signal: 0.142 % of ANNNNAAN 8-mers
[2]
  binding signal: 0.13 % of ANNNNAAN 8-mers

## ATAGCAAA
POU1 (OCT1 POU domain)
  binding signal: 0.0744 % of ANNNNAAN 8-mers
POU2 (OCT2 POU domain)
  binding signal: 0.0552 % of ANNNNAAN 8-mers
[1]
  binding signal: 0.078 % of ANNNNAAN 8-mers
[2]
  binding signal: 0.0454 % of ANNNNAAN 8-mers

## AGCTTAAT
POU1 (OCT1 POU domain)
  binding signal: 0.0645 % of ANNNNAAN 8-mers
POU2 (OCT2 POU domain)
  binding signal: 0.0972 % of ANNNNAAN 8-mers
[1]
  binding signal: 0.0449 % of ANNNNAAN 8-mers
[2]
  binding signal: 0.0578 % of ANNNNAAN 8-mers

## AGCAAAAC
POU1 (OCT1 POU domain)
  binding signal: 0.0481 % of ANNNNAAN 8-mers
POU2 (OCT2 POU domain)
  binding signal: 0.0449 % of ANNNNAAN 8-mers
[1]
  binding signal: 0.0792 % of ANNNNAAN 8-mers
[2]
  binding signal: 0.0446 % of ANNNNAAN 8-mers

## AGGTAAAA
POU1 (OCT1 POU domain)
  binding signal: 0.129 % of ANNNNAAN 8-mers
POU2 (OCT2 POU domain)
  binding signal: 0.1 % of ANNNNAAN 8-mers
[1]
  binding signal: 0.146 % of ANNNNAAN 8-mers
[2]
  binding signal: 0.085 % of ANNNNAAN 8-mers

## AATGAAAC
POU1 (OCT1 POU domain)
  binding signal: 0.0461 % of ANNNNAAN 8-mers
POU2 (OCT2 POU domain)
  binding signal: 0.0719 % of ANNNNAAN 8-mers
[1]
  binding signal: 0.0433 % of ANNNNAAN 8-mers
[2]
  binding signal: 0.0487 % of ANNNNAAN 8-mers

## AAATGAAA
POU1 (OCT1 POU domain)
  binding signal: 0.15 % of ANNNNAAN 8-mers
POU2 (OCT2 POU domain)
  binding signal: 0.133 % of ANNNNAAN 8-mers
[1]
  binding signal: 0.21 % of ANNNNAAN 8-mers
[2]
  binding signal: 0.147 % of ANNNNAAN 8-mers

## AGTGAAAC
POU1 (OCT1 POU domain)
  binding signal: 0.0282 % of ANNNNAAN 8-mers
POU2 (OCT2 POU domain)
  binding signal: 0.0178 % of ANNNNAAN 8-mers
[1]
  binding signal: 0.0324 % of ANNNNAAN 8-mers
[2]
  binding signal: 0.0206 % of ANNNNAAN 8-mers

## AGTAAAAT
POU1 (OCT1 POU domain)
  binding signal: 0.226 % of ANNNNAAN 8-mers
POU2 (OCT2 POU domain)
  binding signal: 0.179 % of ANNNNAAN 8-mers
[1]
  binding signal: 0.236 % of ANNNNAAN 8-mers
[2]
  binding signal: 0.148 % of ANNNNAAN 8-mers

## AACTTAAG
POU1 (OCT1 POU domain)
  binding signal: 0.0351 % of ANNNNAAN 8-mers
POU2 (OCT2 POU domain)
  binding signal: 0.042 % of ANNNNAAN 8-mers
[1]
  binding signal: 0.0363 % of ANNNNAAN 8-mers
[2]
  binding signal: 0.0363 % of ANNNNAAN 8-mers

## ATGGCAAA
POU1 (OCT1 POU domain)
  binding signal: 0.0774 % of ANNNNAAN 8-mers
POU2 (OCT2 POU domain)
  binding signal: 0.057 % of ANNNNAAN 8-mers
[1]
  binding signal: 0.113 % of ANNNNAAN 8-mers
[2]
  binding signal: 0.0776 % of ANNNNAAN 8-mers

## AGTTCAAA
POU1 (OCT1 POU domain)
  binding signal: 0.0355 % of ANNNNAAN 8-mers
POU2 (OCT2 POU domain)
  binding signal: 0.0357 % of ANNNNAAN 8-mers
[1]
  binding signal: 0.0386 % of ANNNNAAN 8-mers
[2]
  binding signal: 0.0421 % of ANNNNAAN 8-mers

## ACTCTAAA
POU1 (OCT1 POU domain)
  binding signal: 0.0271 % of ANNNNAAN 8-mers
POU2 (OCT2 POU domain)
  binding signal: 0.0299 % of ANNNNAAN 8-mers
[1]
  binding signal: 0.0285 % of ANNNNAAN 8-mers
[2]
  binding signal: 0.0248 % of ANNNNAAN 8-mers

## AAGATAAA
POU1 (OCT1 POU domain)
  binding signal: 0.0622 % of ANNNNAAN 8-mers
POU2 (OCT2 POU domain)
  binding signal: 0.0662 % of ANNNNAAN 8-mers
[1]
  binding signal: 0.0585 % of ANNNNAAN 8-mers
[2]
  binding signal: 0.0405 % of ANNNNAAN 8-mers
